Experimental data taken from PubChem BioAssay (EPA / NIEHS).
Where “and” joins values, the source holds several entries; their conditions need not be identical. Identical values can stand only once. Some compounds were tested as several samples or in several runs, with calls that do not always agree. Calls of active or inactive are those of the source. Rule for the calls: active = hit-call score of the fitted dose curve at least 0.9, where 1 is the maximum; inactive = score below 0.9.

Key:
[1] = read-out: Interleukin-8 (IL8), CXCL8 (gene 3576); assay: BSK_BF4T_IL8: BioMAP Diversity Plus: BF4T Assay for Interleukin-8 (IL8) Biomarker Activity (AID 2284263); conditions: primary human bronchial epithelial cells with fibroblasts
In short: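 Human bronchial epithelial cells with dermal fibroblasts co-culture; IL-8 measured by ELISA 24 hours after dosing, fitted vs DMSO. Cytotoxicity tracked in parallel cultures by SRB total-protein staining.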

[2] = read-out: Interleukin-1 alpha (IL1a), IL1A (gene 3552); assay: BSK_BF4T_IL1a: BioMAP Diversity Plus: BF4T Assay for Interleukin-1 alpha (IL1a) Biomarker Activity (AID 2284264); conditions: primary human bronchial epithelial cells with fibroblasts
In short: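 Human bronchial epithelial cells co-cultured with dermal fibroblasts, dosed and read at 24 h. Secreted/surface IL-1α quantified by ELISA; gain-of-signal fitted relative to DMSO baseline. Parallel SRB total-protein staining tracked cytotoxicity.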

Decorin, DCN (gene 1634) = assay: BSK_MyoF_Decorin: BioMAP Diversity Plus: MyoF Assay for Decorin Biomarker Activity (AID 2284265); conditions: primary human lung fibroblasts
In short: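 In this multiplexed fibroblast system, secreted or surface decorin is detected by ELISA one day after dosing, with increases scored against the DMSO vehicle.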

KRT18 (gene 3875) [3] = assay: BSK_BF4T_Keratin818: BioMAP Diversity Plus: BF4T Assay for Keratin 818 Biomarker Activity (AID 2284266); conditions: primary human bronchial epithelial cells with fibroblasts
In short: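 Co-culture of human bronchial epithelial cells and dermal fibroblasts, chemical exposure 24 h. Keratin 8/18 measured by ELISA; positive-direction fit vs DMSO. SRB total protein run in parallel cultures for cytotoxicity.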

[4] = BSK_MyoF_SRB: Viability Assessment in the BioMAP Diversity Plus: MyoF Assay (AID 2284267); conditions: primary human lung fibroblasts;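 note: total protein by SRB absorbance in parallel cultures as cytotoxicity measure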
In short: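 Cytotoxicity in primary human lung fibroblasts is gauged by SRB total-protein staining 24 h after dosing, with DMSO as the negative control.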

[5] = read-out: Matrix Metallopeptidase 1 (MMP1), MMP1 (gene 4312); assay: BSK_MyoF_MMP1: BioMAP Diversity Plus: MyoF Assay for Matrix Metallopeptidase 1 (MMP1) Biomarker Activity (AID 2284268); conditions: primary human lung fibroblasts
In short: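 Fibroblasts from human lung receive compound for 24 h before ELISA quantitation of MMP1. DMSO serves as baseline, and the endpoint is fitted for signal gain.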

[6] = read-out: TIMP metallopeptidase inhibitor 1 (TIMP1), TIMP1 (gene 7076); assay: BSK_MyoF_TIMP1: BioMAP Diversity Plus: MyoF Assay for TIMP metallopeptidase inhibitor 1 (TIMP1) Biomarker Activity (AID 2284269); conditions: primary human lung fibroblasts
In short: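 ELISA read-out of TIMP-1 from primary human lung fibroblast cultures 24 h after compound dosing; gain of signal relative to DMSO vehicle baseline defines activity.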

[7] = read-out: Matrix Metallopeptidase 1 (MMP1), MMP1 (gene 4312); assay: BSK_BF4T_MMP1: BioMAP Diversity Plus: BF4T Assay for Matrix Metallopeptidase 1 (MMP1) Biomarker Activity (AID 2284270); conditions: primary human bronchial epithelial cells with fibroblasts
In short: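 Co-culture of human bronchial epithelial cells and dermal fibroblasts; MMP-1 levels measured by ELISA 24 hours after chemical dosing, relative to DMSO. Cytotoxicity checked in parallel cultures by SRB total-protein staining.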

[8] = read-out: Matrix Metallopeptidase 3 (MMP3), MMP3 (gene 4314); assay: BSK_BF4T_MMP3: BioMAP Diversity Plus: BF4T Assay for Matrix Metallopeptidase 3 (MMP3) Biomarker Activity (AID 2284271); conditions: primary human bronchial epithelial cells with fibroblasts
In short: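 Co-culture of human bronchial epithelial cells and dermal fibroblasts dosed 24 h; MMP-3 measured by ELISA, positive-direction fit versus DMSO. Cytotoxicity tracked by SRB total-protein staining (560 nm) in parallel cultures.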

[9] = read-out: Tissue plasminogen activator (tPA), PLAT (gene 5327); assay: BSK_BF4T_tPA: BioMAP Diversity Plus: BF4T Assay for Tissue plasminogen activator (tPA) Biomarker Activity (AID 2284272); conditions: primary human bronchial epithelial cells with fibroblasts
In short: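 tPA level quantified by ELISA at 24 h post-treatment in bronchial epithelial/dermal fibroblast co-cultures, gain of signal scored against DMSO baseline. Parallel cultures stained with 0.1% SRB (560 nm) to flag overt cytotoxicity.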

[10] = read-out: Plasminogen Activator Inhibitor-1 (PAI1), SERPINE1 (gene 5054); assay: BSK_BF4T_PAI1: BioMAP Diversity Plus: BF4T Assay for Plasminogen Activator Inhibitor-1 (PAI1) Biomarker Activity (AID 2284273); conditions: primary human bronchial epithelial cells with fibroblasts
In short: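 Co-culture of human bronchial epithelial cells and dermal fibroblasts exposed to compound for 24 h. PAI-1 measured by ELISA; activity fitted in positive direction versus DMSO. Parallel SRB staining assessed overt cytotoxicity.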

[11] = BSK_BF4T_SRB: Viability Assessment in the BioMAP Diversity Plus: BF4T Assay (AID 2284274); conditions: primary human bronchial epithelial cells with fibroblasts;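 for AC50: total cell protein by sulforhodamine B staining as a cytotoxicity measure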
In short: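 Co-culture of human bronchial epithelial cells and dermal fibroblasts (BioMAP BF4T) exposed 24 h. Total protein by sulforhodamine B staining (0.1% SRB after 10% TCA fixation, 560 nm) in parallel cultures; fitted vs DMSO.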

[12] = read-out: urokinase Plasminogen Activator (uPA), PLAU (gene 5328); assay: BSK_BF4T_uPA: BioMAP Diversity Plus: BF4T Assay for urokinase Plasminogen Activator (uPA) Biomarker Activity (AID 2284275); conditions: primary human bronchial epithelial cells with fibroblasts
In short: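 Co-culture of human bronchial epithelial cells and dermal fibroblasts; uPA quantified by ELISA 24 hours after dosing, fitted relative to DMSO. Parallel SRB total-protein staining assessed overt cytotoxicity.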

[13] = read-out: Matrix Metallopeptidase 9 (MMP9), MMP9 (gene 4318); assay: BSK_BF4T_MMP9: BioMAP Diversity Plus: BF4T Assay for Matrix Metallopeptidase 9 (MMP9) Biomarker Activity (AID 2284276); conditions: primary human bronchial epithelial cells with fibroblasts
In short: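 Co-culture of human bronchial epithelial cells and dermal fibroblasts dosed for 24 h; MMP-9 quantified by ELISA and fitted upward versus DMSO. Cytotoxicity monitored in parallel cultures by SRB total-protein staining at the biomarker time point.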

[14] = read-out: Interleukin-8 (IL8), CXCL8 (gene 3576); assay: BSK_IMphg_IL8: BioMAP Diversity Plus: IMphg Assay for Interleukin-8 (IL8) Biomarker Activity (AID 2284277); conditions: primary human endothelial cells with macrophages
In short: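 Co-culture of human venular endothelial cells and macrophages exposed to chemicals for 24 h; IL-8 quantified by ELISA and compared against the DMSO baseline, with SRB total-protein staining in parallel cultures for cytotoxicity.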

[15] = read-out: Intercellular Adhesion Molecule 1 (ICAM1), ICAM1 (gene 3383); assay: BSK_BE3C_ICAM1: BioMAP Diversity Plus: BE3C Assay for Intercellular Adhesion Molecule 1 (ICAM1) Biomarker Activity (AID 2284278); conditions: primary human bronchial epithelial cells
In short: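 Measured by ELISA: ICAM-1 expressed by primary human bronchial epithelial cells 24 h after compound treatment, with upward-direction fitting versus DMSO vehicle.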

[16] = read-out: Interferon-inducible T-cell alpha chemoattractant (ITAC), CXCL11 (gene 6373); assay: BSK_BE3C_ITAC: BioMAP Diversity Plus: BE3C Assay for Interferon-inducible T-cell alpha chemoattractant (ITAC) Biomarker Activity (AID 2284279); conditions: primary human bronchial epithelial cells
In short: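 ELISA read-out of I-TAC after 24 h chemical dosing of human lung primary bronchial epithelial cells; gain-of-signal fit vs DMSO baseline. Parallel SRB total-protein staining (0.1% SRB, 10% TCA fixation, 560 nm) assessed cytotoxicity.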

[17] = read-out: Interleukin-8 (IL8), CXCL8 (gene 3576); assay: BSK_BE3C_IL8: BioMAP Diversity Plus: BE3C Assay for Interleukin-8 (IL8) Biomarker Activity (AID 2284280); conditions: primary human bronchial epithelial cells
In short: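 IL-8 signal gain, normalised to DMSO vehicle, was scored after a 24 h chemical exposure of primary human bronchial epithelial cells, with detection by ELISA.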

[18] = read-out: Epidermal growth factor receptor (EGFR), EGFR (gene 1956); assay: BSK_BE3C_EGFR: BioMAP Diversity Plus: BE3C Assay for Epidermal growth factor receptor (EGFR) Biomarker Activity (AID 2284281); conditions: primary human bronchial epithelial cells
In short: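 Compound is added to human bronchial epithelial cells, cells incubate 24 h, then EGFR is detected by ELISA. Values reflect positive-direction fitting relative to DMSO.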

KRT18 (gene 3875) [19] = assay: BSK_BE3C_Keratin818: BioMAP Diversity Plus: BE3C Assay for Keratin 818 Biomarker Activity (AID 2284282); conditions: primary human bronchial epithelial cells
In short: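 BE3C: human bronchial epithelial primary cells, 24 h exposure, Keratin 8/18 ELISA; DMSO = negative control/baseline; cytotoxicity by parallel SRB stain (0.1% SRB after 10% TCA fixation, 560 nm).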

Measured: AC50

O=S(=O)(O)C(F)(F)C(F)(F)C(F)(F)C(F)(F)F
active: [14] 30 µM and 33.4 µM
inactive: all other assays above

Sc1ccccc1
inactive: Decorin, DCN (gene 1634) | [4] | [5] | [6]

NS(=O)(=O)C(F)(F)C(F)(F)C(F)(F)C(F)(F)C(F)(F)C(F)(F)C(F)(F)C(F)(F)F
inactive: Decorin, DCN (gene 1634) | [5] | [7]
active: [1] 49.2 µM and 48.2 µM | [2] 44.9 µM and 24.2 µM | Decorin, DCN (gene 1634) 52.9 µM | KRT18 (gene 3875) [3] 44.7 µM and 31.5 µM | [4] 43.1 µM and 42.8 µM | [6] 35.1 µM and 21.5 µM | [8] 52.2 µM and 49.7 µM | [9] 51.4 µM and 55 µM | [10] 44 µM and 45.9 µM | [11] 45 µM and 47.5 µM | [12] 48.2 µM and 44.3 µM | [13] 23.3 µM and 34 µM | [14] 52.1 µM and 14.9 µM | [15] 55 µM and 53 µM | [16] 43.2 µM and 36.9 µM | [17] 24.3 µM and 11.4 µM | [18] 25.1 µM and 38 µM | KRT18 (gene 3875) [19] 46.9 µM and 48 µM

O=C(O)C(F)(F)C(F)(F)C(F)(F)C(F)(F)C(F)(F)C(F)(F)C(F)(F)C(F)(F)C(F)(F)F
active: [2] 14.3 µM and 48 µM | Decorin, DCN (gene 1634) 23.6 µM and 22.3 µM | KRT18 (gene 3875) [3] 15 µM | [4] 50 µM and 38.9 µM | [5] 45 µM | [6] 50.6 µM and 37.4 µM | [7] 14.1 µM and 11 µM | [8] 18.5 µM and 21.3 µM | [9] 34.6 µM and 17.3 µM | [10] 22.9 µM and 24.8 µM | [11] 17.7 µM and 19.3 µM | [12] 14.6 µM and 18 µM | [13] 20 µM and 20.5 µM | [15] 16.9 µM and 14.6 µM | [16] 12.8 µM and 13.7 µM | [17] 10.1 µM and 14.2 µM | [18] 7.27 µM | KRT18 (gene 3875) [19] 14.5 µM
inactive: [1] | KRT18 (gene 3875) [3] | [5] | [14] | [18] | KRT18 (gene 3875) [19]
